Data: PubChem BioAssay (NCATS)
Inconclusive results are not listed. Active and inactive are the calls of the source. Unless noted, calls come from the whole dose curve.

Columns and labels:
[1] = Primary qHTS for inhibitors of SARS-S pseudo-typed particle cell entry (AID 1479145); conditions: outcome: dose series up to 57.1 µM unless noted; note: nearly all actives have a fitted effect of over 45% in size; for activity change, negative = inhibition: % is set by controls: 0 for no effect and ±100 for the full control effect
[2] = Primary qHTS for Huh7 cytotoxicity: counterscreen for inhibitors of MERS-S pseudotyped particle cell entry (AID 1479147); conditions: outcome: dose series up to 57.1 µM unless noted; for activity change, negative = cytotoxicity: % is set by controls: 0 for no effect and ±100 for the full control effect
[3] = Primary qHTS for inhibitors of MERS-S pseudo-typed particle cell entry (AID 1479149); conditions: outcome: dose series up to 57.1 µM unless noted; note: nearly all actives have a fitted effect of over 60% in size; for activity change, negative = inhibition: % is set by controls: 0 for no effect and ±100 for the full control effect
[4] = Primary qHTS for Vero E6 cytotoxicity: counterscreen for inhibitors of SARS-S pseudo-typed particle cell entry (AID 1479150); conditions: outcome: dose series up to 57.1 µM unless noted; for activity change, negative = cytotoxicity: % is set by controls: 0 for no effect and ±100 for the full control effect
[5] = Cytotoxicity counterscreen for inhibitors of SARS-CoV-2 cell entry (AID 1645845); conditions: outcome: dose series up to 57.1 µM unless noted; note: nearly all actives have a fitted effect of over 50% in size
Procedure, shortened: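 After a 15 min room-temperature ATPLite 1step step, luminescence reflected ATP remaining in HEK293-ACE2 cells exposed to compound for 1 h plus 48 h at 37 C, with percent activity set by cell and no-cell controls.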

[6] = Primary qHTS to identify inhibitors of SARS-CoV-2 cell entry (AID 1645846); conditions: SARS-CoV-2 pseudovirus cell entry assay, luminescence; activity change, negative = inhibition: at 57.1 µM (top of the series) unless noted; note: nearly all actives have a fitted effect of over 45% in size
Procedure, shortened: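 Using luciferase-reporting pseudoviruses carrying Wuhan-Hu-1 spike, the screen tracks entry into stably ACE2-expressing cells over 48 hr. Activity is expressed relative to spike particles versus particles lacking any fusion protein.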

[7] = biological target: Nuclear receptor subfamily 1 group I member 3 (Homo sapiens) (UniProt Q14994); experiment: Primary qHTS for antagonist of constitutive androstane receptor (CAR) against the NCATS DSHEA and TCM libraries (AID 1794836; active = well fitted curve in the direction sought with a large enough effect)
Procedure, shortened: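 HepG2 cells stably carrying hCAR and a CYP2B6 luciferase reporter (2,500 cells/well) attached for 5 h, then received compounds with 48 uM CITCO for 24 h at 37C. ONE-Glo luminescence read antagonism; CellTiter-Fluor (405/540 nm) gave viability.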

[8] = KB-8-5-11 P-gp reporter qHTS against the NCATS DSHEA and TCM libraries (AID 1919977; active = well fitted curve in the direction sought with a large enough effect; note: 0% is about no effect)
Procedure, shortened: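 Viability of drug-resistant KB-8-5-11 cells is measured by CellTiter-Glo luminescence following roughly 72 h treatment at 37C. Substances were titrated, with bortezomib as intraplate control.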

Nuclear receptor subfamily 1 group I member 3 (Homo sapiens), sequence (Q14994 whole entry, looked up): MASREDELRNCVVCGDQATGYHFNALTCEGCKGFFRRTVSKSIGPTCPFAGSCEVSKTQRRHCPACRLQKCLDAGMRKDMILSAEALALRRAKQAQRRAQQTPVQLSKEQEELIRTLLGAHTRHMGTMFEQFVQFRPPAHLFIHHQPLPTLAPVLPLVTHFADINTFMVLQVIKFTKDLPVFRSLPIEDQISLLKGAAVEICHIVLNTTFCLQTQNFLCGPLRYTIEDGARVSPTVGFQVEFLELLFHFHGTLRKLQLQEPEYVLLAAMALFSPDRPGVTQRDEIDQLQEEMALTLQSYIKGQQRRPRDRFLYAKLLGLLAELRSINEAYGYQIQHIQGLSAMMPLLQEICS

CC(C)(C)CC(=O)OCC(=O)[C@@]12OC(C)(C)O[C@@H]1C[C@H]1[C@@H]3CCC4=CC(=O)C=C[C@]4(C)[C@@]3(F)[C@@H](O)C[C@@]12C
inactive: Potency [1] | Potency [2] | Potency [3] | Potency [4] | Potency [5]
-18.4%: activity change, negative = inhibition [6]

O=S(=O)(O)Oc1ccc(C(c2ccc(OS(=O)(=O)O)cc2)c2ccccn2)cc1
inactive: Potency [1] | Potency [2] | Potency [3] | Potency [4] | Potency [5] | Potency [6]

CCC(O)c1ccccc1 (stereo not drawn)
-0.957%: activity change, negative = inhibition [6]
inactive: Potency [1] | Potency [2] | Potency [3] | Potency [4] | Potency [5]

CN(C(=O)CO)c1c(I)c(C(=O)NCC(O)CO)c(I)c(C(=O)NCC(O)CO)c1I (stereo not drawn)
-14.3%: activity change, negative = inhibition [6]
inactive: Potency [1] | Potency [2] | Potency [3] | Potency [4] | Potency [5]

Cc1cc(-c2ccc(N=Nc3c(S(=O)(=O)O)cc4cc(S(=O)(=O)O)cc(N)c4c3O)c(C)c2)ccc1N=Nc1c(S(=O)(=O)O)cc2cc(S(=O)(=O)O)cc(N)c2c1O
2.81%: activity change, negative = inhibition [6]
inactive: Potency [1] | Potency [2] | Potency [3] | Potency [4] | Potency [5]

NCCCC[C@H](NC(=O)[C@@H]1CCCN1C(=O)[C@@H]1CSSC[C@H](N)C(=O)N[C@@H](Cc2ccc(O)cc2)C(=O)N[C@@H](Cc2ccccc2)C(=O)N[C@@H](CCC(N)=O)C(=O)N[C@@H](CC(N)=O)C(=O)N1)C(=O)NCC(N)=O
-25.1%: activity change, negative = inhibition [6]
inactive: Potency [1] | Potency [2] | Potency [3] | Potency [4] | Potency [5]

O=C(O)C1=C(CSc2nnnn2CS(=O)(=O)O)CS[C@@H]2[C@@H](NC(=O)[C@H](O)c3ccccc3)C(=O)N12
-22.2%: activity change, negative = inhibition [6]
inactive: Potency [1] | Potency [2] | Potency [3] | Potency [4] | Potency [5]

CC(=O)OC1CC2CCC1(C)C2(C)C (stereo not drawn)
-37.9%: activity change, negative = inhibition [6]
inactive: Potency [1] | Potency [2] | Potency [3] | Potency [4] | Potency [5] | Potency [7] | Potency [8]

CN[C@@H]1[C@H](O[C@H]2[C@H](O[C@@H]3[C@@H](O)[C@H](O)[C@@H](N=C(N)N)[C@H](O)[C@H]3N=C(N)N)O[C@@H](C)[C@]2(O)C=O)O[C@@H](CO)[C@H](O)[C@H]1O
inactive: activity change, negative = inhibition [1] -20.2% [at 11.4 µM] | activity change, negative = cytotoxicity [2] -3.3% [at 11.4 µM] | outcome [3] inactive [at 11.4 µM] | activity change, negative = cytotoxicity [4] -2.76% [at 11.4 µM] | Potency [5] | Potency [6]
-18.7% [at 11.3 µM]: activity change, negative = inhibition [6]

Cc1ccc(/C=C2\C(=O)C3(C)CCC2C3(C)C)cc1 (stereo not drawn)
inactive: Potency [1] | Potency [2] | Potency [3] | Potency [4] | Potency [5] | Potency [6]

O=C(Cn1cnnn1)N[C@@H]1C(=O)N2C(C(=O)O)=C(CSc3nncs3)CS[C@H]12
inactive: Potency [1] | Potency [2] | Potency [3] | Potency [4] | Potency [5]
-9.88%: activity change, negative = inhibition [6]

COC(=O)CCC[N+](C)(C)C
inactive: Potency [1] | Potency [2] | Potency [3] | Potency [4] | Potency [5]
-38.5%: activity change, negative = inhibition [6]

CC[C@H]1[C@@H](O)[C@@H]2[C@H](CC[C@]3(C)[C@@H]([C@H](C)CCC(=O)O)CC[C@@H]23)[C@@]2(C)CC[C@@H](O)C[C@@H]12
inactive: Potency [1] | Potency [2] | Potency [3] | Potency [4] | Potency [5]
-6.18%: activity change, negative = inhibition [6]

O=P(O)(O)CP(=O)(O)O
inactive: Potency [1] | Potency [2] | Potency [3] | Potency [4] | Potency [5]
-15.6%: activity change, negative = inhibition [6]

C=CCN1CC[C@]23c4c5ccc(O)c4O[C@H]2[C@@H](OCCOCCOCCOCCOCCOCCOCCOC)CC[C@@]3(O)[C@H]1C5
inactive: Potency [1] | Potency [2] | Potency [3] | Potency [4] | Potency [5]
-22.8%: activity change, negative = inhibition [6]

NC[C@@H]1O[C@H](O[C@H]2[C@@H](O)[C@H](O[C@@H]3[C@@H](O)[C@H](N)C[C@H](N)[C@H]3O[C@H]3O[C@H](CO)[C@@H](O)[C@H](O)[C@H]3N)O[C@@H]2CO)[C@H](N)[C@@H](O)[C@@H]1O
inactive: activity change, negative = inhibition [1] -8.64% [at 0.573 µM] | outcome [2] inactive [at 0.573 µM] | outcome [3] inactive [at 0.573 µM] | activity change, negative = cytotoxicity [4] -20.5% [at 0.573 µM] | activity change, negative = cytotoxicity [5] -2.38% [at 0.702 µM] | outcome [6] inactive [at 0.702 µM]

C1CNCCN1
2.96% [at 114 µM]: activity change, negative = inhibition [6]
inactive: Potency [1] | Potency [2] | Potency [3] | Potency [4] | Potency [5]

Cc1ncc(COP(=O)(O)O)c(C)c1O
inactive: Potency [1] | Potency [2] | Potency [3] | Potency [4] | Potency [5] | Potency [7] | Potency [8]
-31.2%: activity change, negative = inhibition [6]

CCC(CC)[C@H](NC(C)=O)[C@@H]1[C@H](O)[C@@H](C(=O)O)C[C@H]1N=C(N)N
-12.4% [at 0.702 µM]: activity change, negative = inhibition [6]
inactive: outcome [1] inactive [at 0.573 µM] | outcome [2] inactive [at 0.573 µM] | outcome [3] inactive [at 0.573 µM] | outcome [4] inactive [at 0.573 µM] | outcome [5] inactive [at 0.702 µM]

Cc1cc(N2CCN([C@@H]3CN[C@H](C(=O)N4CCSC4)C3)CC2)n(-c2ccccc2)n1
inactive: Potency [1] | Potency [2] | Potency [3] | Potency [4] | Potency [5]
-20%: activity change, negative = inhibition [6]

CC[C@H]1OC(=O)C[C@@H](O)[C@H](C)[C@@H](O[C@@H]2O[C@H](C)[C@@H](O[C@H]3C[C@@](C)(O)[C@@H](O)[C@H](C)O3)[C@H](N(C)C)[C@H]2O)[C@@H](CC=O)C[C@@H](C)C(=O)/C=C/C(C)=C/[C@@H]1CO[C@@H]1O[C@H](C)[C@@H](O)[C@@H](OC)[C@H]1OC
inactive: Potency [1] | Potency [2] | Potency [3] | Potency [4] | Potency [5] | Potency [6]

CCOC(=O)CCC(=O)O[C@H]1[C@H](O[C@@H]2[C@@H](C)[C@H](O[C@H]3C[C@@](C)(OC)[C@@H](O)[C@H](C)O3)[C@@H](C)C(=O)O[C@H](CC)[C@@](C)(O)[C@H](O)[C@@H](C)C(=O)[C@H](C)CC2(C)O)O[C@H](C)C[C@@H]1N(C)C (stereo partly drawn)
inactive: Potency [1] | Potency [2] | Potency [3] | Potency [4] | Potency [5]
-2.45%: activity change, negative = inhibition [6]

CO[C@H]1C[C@@H]2CC[C@@H](C)[C@@](O)(O2)C(=O)C(=O)N2CCCC[C@H]2C(=O)O[C@H]([C@H](C)C[C@@H]2CC[C@@H](OCCO)[C@H](OC)C2)CC(=O)[C@H](C)/C=C(/C)[C@@H](O)[C@@H](OC)C(=O)[C@H](C)C[C@H](C)\C=C/C=C\C=C/1C
inactive: Potency [1] | Potency [2] | Potency [3] | Potency [4] | Potency [5]
-11.8% [at 27.1 µM]: activity change, negative = inhibition [6]
